The text below walks through data of PubChem BioAssay AID1852 (Sanford-Burnham Center for Chemical Genomics, 2009).

Hit rate of the full screen: of about 2,500 compounds, about 1,100 (44%) were called active. The set was probably picked from earlier hits. The list shows a part of the results. A number with no mark means an inactive call.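 Rule for the calls: active = inhibition above 50% at 4 µM in the single-point screen; inactive = inhibition of 50% or less.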

The assay is described as follows: blockers of TNF-a NF-kB luciferase induction – cell-based, HEK293T NF-kB-Luc, luminescence, selectivity assay for NOD1/NOD2 signaling inhibitor project, primary screen (AID 1852). The settings on record: TNF-a induced, 14 h, at 4 µM, stronger effect = higher value.
As for `Cc1ccc(C(=O)Nc2sc3c(c2C(=O)O)CCCC3)o1`, the inhibition was -42.9%.
Next, `CC1=C/C(=N\OS(=O)(=O)c2ccccc2)C=CC1=O`: 57.4% (active).
Next, `COc1ccc(C(C)=O)cc1Cn1c(=O)cc(C)[nH]c1=O`: 40.6%; `CCc1nnc(NC(=O)c2ccc(Cl)c(S(=O)(=O)N3CCc4ccccc43)c2)s1`: 53.5% (active); `CC(C)c1ccc(-c2csc(NC(=O)c3cccs3)c2C(=O)O)cc1`: 16.6%.
Next, `CCOC(=O)c1ccc(NC(=O)c2ccc(CN3CCc4ccccc4C3)cc2)cc1`: 46.3%.
As to `O=C(CN1CCCC1)N/N=C/c1c(O)ccc2ccccc12`, the inhibition was 87.6% (active).
Next, `CCc1ccc(S(=O)(=O)Nc2ccc(O)c3ccccc23)cc1`: 36.3%; `COc1ccc(C2CC(c3cccs3)=NN2C(=O)CCl)cc1OC` (centres undefined): 47.4%.
Next, `Cc1ccc2[nH]c3c(N4CCN(Cc5ccccc5)CC4)ncnc3c2c1`: 76.9% (active).
Next, `CCOc1ccc2nc(NC(=O)c3ccccn3)sc2c1`: 102% (active).
Take `O=C1C(=O)N(c2nccs2)C(c2ccccc2)/C1=C(\O)c1ccc2c(c1)OCCO2` (centres undefined): the inhibition was 31.4%.
Next, `O=C(Nc1nc(-c2cc(F)ccc2F)cs1)c1ccccn1`: 91.2% (active); `C/C(=N\Nc1nc2ccccc2[nH]1)c1ccccn1`: 101% (active); `COc1ccc(Cl)cc1/C=C/c1ccc2cccc(O)c2n1`: 47.4%.
Regarding `CCS(=O)(=O)c1ncc(Cl)c(C(=O)Nc2ccc(S(=O)(=O)N(C)c3ccccc3)cc2)n1`, the inhibition is 88.3% (active).
`CCOC(=O)/C=C/C(=O)Nc1ccc(S(=O)(=O)Nc2c(C)cc(C)cc2C)cc1`: the inhibition is 25.7%.
Next, `Cc1cc(C(=O)N/N=C/c2cc(Br)cc(Br)c2OC(=O)c2cccc(F)c2)n[nH]1`: 75.2% (active); `O=C(CSc1nc2nc(-c3cccs3)cc(C(F)(F)F)c2c(=O)[nH]1)Nc1c(F)c(F)c(F)c(F)c1F`: 92.5% (active).
Next, `O=[N+]([O-])c1cc(Br)c(O)c(/C=N/Nc2nc3ccccc3s2)c1`: 79.2% (active); `Cc1ccc(-c2c(C#N)c(N)n3c(nc4ccccc43)c2C#N)cc1`: 33.8%.
Turning to `COc1cc(CNc2ccc3[nH]c(=O)[nH]c3c2)ccc1OCc1cccc(C)c1`, the inhibition is 44.3%.
Next, `O=[N+]([O-])c1cccc(/C=N\N=C2c3ccccc3-c3ccccc32)c1O`: 7.7%.
Next, `Cc1ccc(C(=O)NC(=C(Cl)Cl)S(=O)(=O)c2ccc(Cl)cc2)cc1`: 63.9% (active); `Cc1ccc(/C=C2\SC(=S)N(CCCC(=O)NNC(=O)c3ccccc3O)C2=O)cc1`: 67.9% (active); `Cc1cccc(C2=NC(C(F)(F)F)(C(F)(F)F)c3c(n(-c4ccc(F)cc4)c(=O)[nH]c3=O)N2)c1`: -13.7%.
Next, `CCCCCCCCn1c2c(c(=N)c3c1CCC3)CCCC2`: 79.5% (active); `Cc1nc2sc(C(N)=O)c(N)c2c2c1CCCC2`: 92.8% (active).
`COC(=O)CCn1nnc(-c2ccc(C(C)C)cc2)n1`: the inhibition was 71.7% (active).
On to `CCOc1ccc(-c2nc(CSCC(=O)N3CCN(c4cccc(OC)c4)CC3)c(C)o2)cc1`, for which the inhibition was 49.3%.
Next, `Cc1ccc(Cl)c(NC(=O)COC(=O)c2ccccc2C(=O)c2ccc(Cl)c([N+](=O)[O-])c2)c1Cl`: 84.2% (active).
As for `COc1ccc(OC)c(/C=C/c2ccc3cccc(O)c3n2)c1`, the inhibition was 105% (active).
Next, `COc1ccccc1-c1cc(C(F)(F)F)nc(S(=O)(=O)CCCC(=O)Nc2cccnc2Cl)n1`: 37.1%; `COc1ccc(-c2nnc(NC(=O)c3ccc([N+](=O)[O-])o3)o2)c(OC)c1`: 49.5%.
Next, `Cc1cccc(NC(=O)/C=C/c2ccc([N+](=O)[O-])s2)c1`: 57.7% (active).
Next, `CCOc1ccc(CCn2c(-c3ccco3)nc3ccccc3c2=O)cc1OCC`: -36.6%; `CC(C)c1ccc(S(=O)(=O)c2cc3cc(Br)ccc3oc2=O)cc1`: 32.3%; `COc1cc(/C=C/c2ccc3cccc(OC)c3n2)c(OC(C)=O)c([N+](=O)[O-])c1`: 9.5%.
As to `Fc1ccc2[nH]c3c(N4CCc5ccccc5C4)ncnc3c2c1`, the inhibition was 45.8%.
Next, `Cc1ccc(NC2=C/C(=N\S(=O)(=O)c3cccs3)c3ccccc3C2=O)c(C)c1`: 102% (active); `COc1ccccc1NS(=O)(=O)c1cccc(NC(=O)c2ccc3ccccc3n2)c1`: 15.4%.
Next, `C[C@@H](C(=O)Nc1ccc2ccccc2c1)[C@@H]1C[C@@]1(C)[C@@H](NC(=O)c1cnccn1)c1ccccc1`: -2.6%; `NC(=O)c1nsc(C(=O)N(c2ccccc2F)C(C(=O)NCc2ccc(F)cc2)c2ccc(O)cc2)c1N` (centres undefined): 69.7% (active).
Consider `COc1ccc2[nH]cc(C(=O)CCl)c2c1`, for which the inhibition is 102% (active).
As for `CCSc1nsc(NC(=O)Nc2cccc(F)c2)n1`, the inhibition is 46.9%.
As to `CS(=O)(=O)c1ccc2nc(NC(=O)CCS(=O)(=O)c3ccccc3)sc2c1`, the inhibition is 36.3%.
Next, `C/C(=N\NC(=O)Cc1ccc(Cl)cc1)c1ccccn1`: 101% (active); `Cc1ccc(-c2csc(N3CCN(CCCn4c(-c5ccncc5)nc5ccccc54)CC3)n2)cc1`: -10.9%.
Next, `COC(CNC(=O)c1c[nH]c2ccc(S(=O)(=O)N3CCOCC3)cc2c1=O)OC`: 9.8%; `O=C(N/C(=C/c1ccc([N+](=O)[O-])cc1)C(=O)N1CCOCC1)c1ccco1`: 14%.
Next, `COc1cccc(/C=N/NC(=O)CNC(=O)/C=C\c2ccccc2)c1O`: 82.6% (active); `COc1ccc(-c2nnc(Sc3nc4ccccc4o3)c3ccccc23)cc1`: -25.6%.
In the case of `Cc1ccc(Cn2ccsc2=NC(=O)CCl)cc1`, the inhibition was 46.5%.
Next, `Nc1[nH]n2c(=O)cc(-c3ccccc3)nc2c1N=Nc1ccc2c(c1)OCO2`: 50.6% (active); `CCN(CC)S(=O)(=O)c1cc(OC)ccc1N=Nc1ccc(O)c2ncccc12`: -1.5%.
Regarding `Nc1nonc1-n1nnc(C(=O)N/N=C/c2cc(Br)ccc2O)c1CNc1ccccc1`, the inhibition is 56.5% (active).
Next, `Cc1ccc(-c2csc3ncnc(Sc4nnc(CN5CCCCCC5=O)o4)c23)cc1`: 93.2% (active); `CCOc1ccccc1-n1c(SCC(=O)Nc2ccccc2C(=O)O)nc2ccccc2c1=O`: -2.7%.
Next, `O=C(NNC(=O)c1ccccc1OCc1ccccc1)c1ccccc1O`: 77.9% (active).
As for `Brc1ccc2ncnc(NCc3ccco3)c2c1`, the inhibition is 60.4% (active).
As to `Cc1ccc(N(Cc2cc(=O)[nH]c3ccccc23)C(=O)CCl)cc1`, the inhibition is 106% (active).
Next, `FC(F)(F)c1cc(Sc2ccccc2)nc(-c2ccccn2)n1`: -4.1%.
In the case of `Cc1oc2c(C)c3oc(=O)c(CCC(=O)O)c(C)c3cc2c1-c1ccccc1`, the inhibition was 47%.
Next, `O=C(c1ccc(S(=O)(=O)N2CCCCC2)cc1)N1CCN(CCN2C(=O)c3cccc4cccc(c34)C2=O)CC1`: 31%; `O=C(O)CCSc1ncnc2sc(-c3ccccc3)cc12`: 43.8%; `CCCCc1cc(=O)oc2cc(OCC(=O)Nc3cccnc3)c(Cl)cc12`: 85.3% (active).
Next, `Cc1ccc(C(=O)CN2C(=O)c3ccccc3S2(=O)=O)cc1`: 85.1% (active).
Next, `Cc1cc(NC(=O)c2cccs2)n(-c2nc3ccccc3[nH]2)n1`: 35.4%; `CCOC(=O)c1c(C)[nH]c(C)c1C(=O)CSc1nc2ccccc2c(=O)n1-c1ccc(CC)cc1`: -1.6%.
Take `O=S(=O)(c1ccc(N=C2NN=C(c3cc(F)ccc3F)CS2)cc1)N1CCOCC1`: the inhibition is 77.4% (active).
As to `COCCCN(C(=O)Cc1ccc(Cl)c(Cl)c1)c1c(N)n(Cc2ccccc2)c(=O)[nH]c1=O`, the inhibition was 7.8%.
Next, `CCOC(=O)c1cccc2c1-c1ccccc1/C2=N/O`: 48.8%.
Next, `CCOC(=O)c1cc(C(=O)Nc2ccc(S(=O)(=O)Nc3ccc(OC)cc3)cc2)nn1C`: 18.6%.
Next, `O=C(CN1C(=O)c2cccnc2Oc2ccc(Cl)cc21)NC1CCCCCC1`: 25.9%; `Cc1cc(Br)ccc1SCC(=O)OC/C(O)=C(\C#N)c1nc2ccccc2[nH]1`: 106% (active).
As to `C=CCn1c(O)c(N=NC(=S)Nc2ccc(OC)c(Cl)c2)c2ccccc21`, the inhibition is -34.6%.
With `O=C(Nc1nnc(-c2ccc3c(c2)OCCO3)o1)c1ccc(Cc2ccccc2)cc1`, the inhibition was 105% (active).
Next, `C/C(Cl)=C/Cn1c(SC(C)C)nc2c1c(=O)[nH]c(=O)n2C`: -13.9%; `O=S1(=O)Nc2c(ccc3cccnc23)-c2ccccc21`: 104% (active); `COc1cccc(C(=O)Nc2ccc3nc(N4CCN(c5ncccn5)CC4)cc(C)c3c2)c1OC`: 101% (active).
Next, `N#Cc1c(NC(=O)CSc2ncn[nH]2)sc2c1CCCC2`: 53.4% (active).
Next, `Cc1ccc(OCCCCn2cnc3ccccc32)cc1`: 26.7%; `O=c1[nH]c(CCl)nc2cc(-c3ccc(F)cc3)sc12`: 28.3%; `COc1ccc(C(=O)NC(=S)N(C)C2CCCCC2)cc1Br`: -14.8%.
With `Nc1ncnc(Sc2ccc(Cl)cc2)c1[N+](=O)[O-]`, the inhibition was 1%.
Next, `CCc1ccc(C(=O)OCC(=O)c2c(N)n(CC(C)C)c(=O)n(C)c2=O)cc1`: 23.2%; `CCn1cc([N+](=O)[O-])c(C(=O)N2N=C(c3ccc4ccccc4c3)CC2c2cc(Br)ccc2O)n1` (centres undefined): -56.7%.
Next, `C=CCSc1nsc(NC(=O)Nc2ccc(F)cc2)n1`: 43.4%; `CC(C)(C)c1ccc(-c2noc(CCC(=O)Nc3cccnc3)n2)cc1`: 71.6% (active); `CC1CCN(S(=O)(=O)c2nnc(NC(=O)c3cccc(Cl)c3)s2)CC1`: 37%.
As for `O=C(CCCN1C(=O)/C(=C/c2ccccc2Cl)SC1=S)NNC(=O)c1ccccc1`, the inhibition is -19.2%.
Next, `CCOC(=O)c1cnn(Cc2cccc(Cl)c2)c1C`: -4.9%.
Next, `COc1ccc(NC(=O)/C(Cl)=C(/Cl)S(=O)(=O)Cc2ccccc2)cn1`: 92.3% (active).
Next, `CC(Oc1ccc(Br)cc1)C(=O)Nc1nc(-c2ccccn2)cs1` (centres undefined): 90.7% (active).
`Cc1cc(NC(c2cccnc2)c2ccc3cccnc3c2O)no1` (centres undefined): the inhibition is 99.8% (active).
Next, `Cc1ccc(S(=O)(=O)Nc2cccc3cccnc23)c([N+](=O)[O-])c1`: 103% (active); `O=C(COc1ccc(Br)cc1)Nc1ccc(Cc2ccncc2)cc1`: 64.1% (active).
Next, `O=[N+]([O-])c1ccc(/C=N/NC(=S)Nc2ccc(Cl)cc2Cl)s1`: 31.8%; `Cc1cc(NC(=O)c2ccccc2NS(=O)(=O)c2c(C)c(C)cc(C)c2C)no1`: 9.8%.
